Results as given in PubChem BioAssay (NCI).
About 79,000 compounds went through this panel and 15% of them were active in at least one assay; those are over-represented in the sample as a whole. Active and inactive are the calls of the source. Rule as the data show it: active = growth inhibition above about 70%; inactive = the rest.

Test: NCI Yeast Anticancer Drug Screen. Data for the sgs1 mgt1 strain (AID 161);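 also: 0% = growth of cultures given vehicle only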
Conditions: S. cerevisiae sgs1 mgt1 strain, at 50.0 µM, stronger effect = higher value
Method: Growth inhibition of yeast strains with defined genetic alterations is measured as a screen for potential anti-cancer activity. Selected strains with alterations in DNA damage repair or cell cycle control were exposed to compounds and growth inhibition was measured relative to vehicle treated controls. The strain used in this assay is sgs1 mgt1

Row | Structure (SMILES) | growth inhibition
1 | CN(C)CCCNc1ccc([N+](=O)[O-])c2nc3ccccc3c(N)c12 | 6.45% (inactive)
2 | COc1ccc(/C=C2\N=C(SC)NC2=O)cc1 | 25.9% (inactive)
3 | CC1(N)CCC(C(C)(C)N)CC1 (stereo not given) | 10.8% (inactive)
4 | COC1c2ccccc2CC1(C)C (stereo not given) | 5.65% (inactive)
5 | CC(=O)Nc1ncc2ccccc2c1-c1ccc(NC(=O)CCCl)cc1 | 19.8% (inactive)
6 | CC1(C(=O)Sc2ccccc2)OC1(C)c1ccccc1 (stereo not given) | 4.85% (inactive)
7 | Cc1ccc(C(=O)N/N=C/c2c(O)ccc3ccccc23)cc1 | 9.95% (inactive)
8 | CCCC(=O)OC1C=C2N3C(=O)C4CC56C(=CC(OC(C)=O)C7OC75)N4C(=O)C3CC26C2OC12 (stereo not given) | 89.7% (active)
9 | Cc1cccc(C)c1NN | 11.8% (inactive)
10 | CC(=O)[CH-]C(=O)c1ccccc1.CC(=O)[CH-]C(=O)c1ccccc1.CC[C@H](/C=C/C(C)[C@H]1CCC2[C@@H]3CC=C4C[C@@H]([O-])CC[C@]4(C)C3CC[C@@]21C)C(C)C.CC[O-].[Ti+4] (stereo not given in full) | -2.45% (inactive)
11 | CCO/N=C(/N)c1ncn(Cc2ccccc2)c1NCC(OCC)OCC | -4.2% (inactive)
12 | CC(C)c1ccc(OC(=N)c2ccccc2)cc1 | -9.45% (inactive)
13 | Cc1cc2c(cc1C)C(=O)c1ccccc1C2=O | -15.1% (inactive)
14 | CCOC(=O)CCC(C(=O)OCC)N1C(=O)c2ccccc2C1=O (stereo not given) | 8.25% (inactive)
15 | Cc1cccc(NC(=O)Nc2ccccc2)n1 | 9.55% (inactive)
16 | [N-]=[N+]=NC12CC3C4CC5CC3C(C1)C(C5)C4C2 | -6.65% (inactive)
17 | O=C1c2ccccc2CC12Cc1ccc3c(c1C2=O)CCCC3 (stereo not given) | -3.85% (inactive)
18 | Cc1ccc2c(c1)C(=Nc1ccc(Cl)cc1)C(=O)N2 | 1.75% (inactive)
19 | Cc1cccc(F)c1C | 4.9% (inactive)
20 | Oc1ccc2ccccc2c1C=NCCS | 2.7% (inactive)

Row | Structure (SMILES) | growth inhibition
21 | O=S(CC(O)(c1ccccc1)c1ccccc1)c1ccccc1 (stereo not given) | 18% (inactive)
22 | O=C(Oc1ccc2ccccc2c1)c1ccccc1 | 28.4% (inactive)
23 | O=C(Nc1ccccc1)Oc1ccccc1C1CCCCC1 | 6% (inactive)
24 | C=Cc1ccccc1N=NC(C(=O)OC)=P(c1ccccc1)(c1ccccc1)c1ccccc1 | -1.2% (inactive)
25 | C=CC1(C)C(C)=C(C)C(C)=C1C | -13.7% (inactive)
26 | CCc1nc(-c2ccccc2)nc2c1nc(-c1ccc(C)cc1)n2Nc1ccccc1 | -2.95% (inactive)
27 | Cc1ccc2ccc(-c3cc4ccccc4s3)nc2c1 | -1.5% (inactive)
28 | CC1(C)CCCC2(C)[C@@H]1CC[C@]13C[C@](C)(CC[C@@H]21)[C@@H]3CO (stereo not given in full) | -22.6% (inactive)
29 | CC(=O)OCC1OC(N2C(=O)C(=O)c3cc(C)ccc32)C(OC(C)=O)C(OC(C)=O)C1OC(C)=O (stereo not given) | 5.85% (inactive)
30 | CS/C(c1ccccc1)=[N+](\[O-])Cc1ccccc1 | -7.1% (inactive)
31 | NC(CS(=O)Cc1ccccc1)C(=O)O (stereo not given) | -0.3% (inactive)
32 | C#Cc1cccc(N=Cc2cc(Br)cc(OC)c2O)c1 | 1.3% (inactive)
33 | CCCCCCCCCCCCCCCCCC1(c2ccccc2)NC(=O)NC1=O (stereo not given) | 30.5% (inactive)
34 | CC(=O)NC1c2ccccc2C(C)(C)C12CCC1(CC2)OCCO1 (stereo not given) | -4.8% (inactive)
35 | Cc1ccc(N(C)C)cc1 | 10.8% (inactive)
36 | CCn1c2ccccc2c2ccc(N=Cc3ccc4ccccc4c3)cc21 | -7.3% (inactive)
37 | COC1C2C[C@@H](O)CCC2C(C(=O)OCCl)C[C@H]1O (stereo not given in full) | -11% (inactive)
38 | CCCc1cc(C)cc(N=Cc2ccccc2)c1O | 93.8% (active)
39 | CCc1ccc(S(N)(=O)=O)cc1 | -16.3% (inactive)
40 | Nc1nc2c(C(=O)c3ccco3)nnn2c2cccc(Cl)c12 | 11.6% (inactive)
